Consider 50 molecules from PubChem BioAssay AID1456 (Vanderbilt High Throughput Screening Facility, 2008).

Structures are written as SMILES. Out of some 190,000 compounds screened, about 4,100 (2.2%) were called active. The list comes from a sample in which actives are over-represented; it also holds similar structures and randomly drawn compounds. Values without a mark were called inactive.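 The calls were made as follows: active = thallium flux slope and its plate-corrected score both differing from the plate sample mean at a set confidence after two filtering rounds, in either direction; inactive = the rest.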

The target in this experiment is Solute carrier family 12 member 5 (Homo sapiens) (UniProt Q9H2X9). Briefly: modulation of human KCC2 ion transport – cell-based, HEK293 KCC2, FluoZin-2 fluorescence, MLSMR, primary screen (AID 1456).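 As to B-score of Tl+ flux slope (higher = more flux/activation; lower = inhibition): slope of fluorescence scaled to starting intensity during 10 to 20 s after thallium.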 Particulars: KCC2 cells, thallium flux FluoZin-2 fluorescence; at 10 µM.
Solute carrier family 12 member 5 (Homo sapiens), sequence (Q9H2X9 whole entry, looked up): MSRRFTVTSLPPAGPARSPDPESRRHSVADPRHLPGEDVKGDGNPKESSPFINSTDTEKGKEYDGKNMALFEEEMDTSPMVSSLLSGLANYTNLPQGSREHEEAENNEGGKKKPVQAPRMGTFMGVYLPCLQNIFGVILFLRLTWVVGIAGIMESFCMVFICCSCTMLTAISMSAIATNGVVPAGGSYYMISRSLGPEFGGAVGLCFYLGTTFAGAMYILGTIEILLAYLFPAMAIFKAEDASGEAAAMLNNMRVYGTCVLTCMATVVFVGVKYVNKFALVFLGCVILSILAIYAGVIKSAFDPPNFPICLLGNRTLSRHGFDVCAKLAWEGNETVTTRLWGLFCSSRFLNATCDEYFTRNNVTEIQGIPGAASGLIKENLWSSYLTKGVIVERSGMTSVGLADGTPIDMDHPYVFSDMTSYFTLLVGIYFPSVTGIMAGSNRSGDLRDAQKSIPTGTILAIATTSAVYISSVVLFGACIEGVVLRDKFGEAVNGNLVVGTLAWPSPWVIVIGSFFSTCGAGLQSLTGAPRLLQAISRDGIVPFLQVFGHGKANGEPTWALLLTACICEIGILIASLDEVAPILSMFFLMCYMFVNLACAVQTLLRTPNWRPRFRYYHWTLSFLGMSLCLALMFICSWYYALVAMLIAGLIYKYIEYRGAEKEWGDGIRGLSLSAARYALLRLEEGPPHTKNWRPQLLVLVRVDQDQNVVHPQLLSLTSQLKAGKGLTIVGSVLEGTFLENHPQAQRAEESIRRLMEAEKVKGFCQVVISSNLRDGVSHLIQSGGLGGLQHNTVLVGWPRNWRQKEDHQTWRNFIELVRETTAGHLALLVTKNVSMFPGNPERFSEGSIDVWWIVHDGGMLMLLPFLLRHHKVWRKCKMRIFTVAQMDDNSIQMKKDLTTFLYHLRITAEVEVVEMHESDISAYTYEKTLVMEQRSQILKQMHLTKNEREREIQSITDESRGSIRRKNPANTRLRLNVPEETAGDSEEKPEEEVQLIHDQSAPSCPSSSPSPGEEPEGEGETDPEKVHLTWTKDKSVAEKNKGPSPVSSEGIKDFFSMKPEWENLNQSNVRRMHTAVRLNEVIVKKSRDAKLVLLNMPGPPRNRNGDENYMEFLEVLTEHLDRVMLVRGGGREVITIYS
Consider `O=S(=O)(c1ccc(Cl)cc1)N1CCCN(c2ccc(C(F)(F)F)cn2)CC1`, for which the B-score of Tl+ flux slope (higher = more flux/activation; lower = inhibition) was -0.0306.

Consider `COc1cc(NC(=O)c2ccccc2NS(=O)(=O)c2ccc(Cl)s2)cc(OC)c1`, for which the B-score of Tl+ flux slope (higher = more flux/activation; lower = inhibition) was -5.32 (active).

Take `Fc1cc(F)c2nc(Nc3nc4c(F)cccc4s3)sc2c1`: the B-score of Tl+ flux slope (higher = more flux/activation; lower = inhibition) was 69.3 (active).

Take `CN(c1ccccc1)c1ccc(/C=c2\s/c(=C(/C#N)C(=O)C(C)(C)C)n(Cc3ccco3)c2=O)cc1`: the B-score of Tl+ flux slope (higher = more flux/activation; lower = inhibition) was 0.174.

With `CCOC(=O)CC1C(=O)NCCN1c1nc2c(C)cccn2c(=O)c1/C=C1\SC(=S)N(C(C)CC)C1=O` (stereo not given), the B-score of Tl+ flux slope (higher = more flux/activation; lower = inhibition) result was “inactive”.

In the case of `Cc1cccc(OCC(=O)Nc2ccccc2F)c1`, the B-score of Tl+ flux slope (higher = more flux/activation; lower = inhibition) was 0.917.

For the molecule `COc1ccccc1/C=C/C=N/n1c(-c2ccc(Cl)cc2Cl)n[nH]c1=S`, the B-score of Tl+ flux slope (higher = more flux/activation; lower = inhibition) is 11.5 (active).

In the case of `C/C(=N/NC(=O)c1cc(Cl)ccc1O)C12CC3CC(CC(C3)C1)C2`, the B-score of Tl+ flux slope (higher = more flux/activation; lower = inhibition) was 4.51 (active).

As to `O=C(CSc1nnc2n1CCCN2)c1ccccc1`, the B-score of Tl+ flux slope (higher = more flux/activation; lower = inhibition) is -0.0921.

In the case of `O=C(NCC1CCCO1)c1ccccc1-c1nc(-c2ccccc2Cl)no1` (stereo not given), the B-score of Tl+ flux slope (higher = more flux/activation; lower = inhibition) was -1.09.

For the molecule `c1ccc(Nc2n[nH]nc2-c2ccccc2)cc1`, the B-score of Tl+ flux slope (higher = more flux/activation; lower = inhibition) was -0.551.

`N/C(=N\OC(=O)Nc1ccccc1)c1ccno1`: the B-score of Tl+ flux slope (higher = more flux/activation; lower = inhibition) was 0.175.

With `C=CCn1c(-c2ccc3[nH]c(C)c(C)c3c2)n[nH]c1=S`, the B-score of Tl+ flux slope (higher = more flux/activation; lower = inhibition) was -0.00959.

With `Cc1cc(=O)[nH]c2nnnn12`, the B-score of Tl+ flux slope (higher = more flux/activation; lower = inhibition) was 0.843.

For `O=C1c2ccccc2NC(c2ccc(-c3cccc(Cl)c3)o2)N1O` (stereo not given), the B-score of Tl+ flux slope (higher = more flux/activation; lower = inhibition) is 35 (active).

In the case of `Cc1cc(OCCCN2CCN(Cc3ccccc3)CC2)ccc1[N+](=O)[O-]`, the B-score of Tl+ flux slope (higher = more flux/activation; lower = inhibition) was -0.489.

In the case of `O=C(CC1C(=O)NCCN1Cc1ccc(-c2ccccc2)cc1)NCC1CCOCC1` (stereo not given), the B-score of Tl+ flux slope (higher = more flux/activation; lower = inhibition) was 0.966.

For `CC(C)(C)OC(=O)NCCCCCC(=O)N/N=C/c1coc2ccccc2c1=O`, the B-score of Tl+ flux slope (higher = more flux/activation; lower = inhibition) is -2.19.

Turning to `CCOC(=O)N1CCN(c2c(NCCN3CCN(c4ccccc4F)CC3)c(=O)c2=O)CC1`, the B-score of Tl+ flux slope (higher = more flux/activation; lower = inhibition) was 0.85.

For the molecule `COc1ccc(F)cc1S(=O)(=O)N1CCCCC1`, the B-score of Tl+ flux slope (higher = more flux/activation; lower = inhibition) was -0.191.

For the molecule `COc1ccc(S(=O)(=O)Nc2ccc(O)c(Sc3nc4ccccc4s3)c2)cc1`, the B-score of Tl+ flux slope (higher = more flux/activation; lower = inhibition) is -1.09.

In the case of `CCOC(=O)c1c(NC(=S)Nc2ccccc2C)sc2c1CCC2`, the B-score of Tl+ flux slope (higher = more flux/activation; lower = inhibition) was -0.787.

Turning to `CC(=O)Nc1ccc(/C=C/C(=O)c2ccccc2)cc1`, the B-score of Tl+ flux slope (higher = more flux/activation; lower = inhibition) was -1.42.

In the case of `CCN(CC)c1ccc(NC(=O)C2CCC(CNc3c(N4CCCC4)c(=O)c3=O)CC2)c(C)c1` (stereo not given), the B-score of Tl+ flux slope (higher = more flux/activation; lower = inhibition) was 1.27.

Consider `CN(C(=O)CSc1nnc(-c2c[nH]c3ccccc23)o1)C1CCS(=O)(=O)C1` (stereo not given), for which the B-score of Tl+ flux slope (higher = more flux/activation; lower = inhibition) is -0.897.

Turning to `COc1ccc2[nH]c(=S)cc(C)c2c1`, the B-score of Tl+ flux slope (higher = more flux/activation; lower = inhibition) was 13.9 (active).

As to `O=C1C2C3C=CC(C3)C2C(=O)N1c1ccc(S(=O)(=O)Nc2nccs2)cc1` (stereo not given), the B-score of Tl+ flux slope (higher = more flux/activation; lower = inhibition) was 0.592.

Regarding `N#C/C(=C\N1CCOCC1)S(=O)(=O)c1ccc(Cl)cc1`, the B-score of Tl+ flux slope (higher = more flux/activation; lower = inhibition) is -0.211.

`O=C(O)c1ccccc1OCc1ccccc1Cl`: the B-score of Tl+ flux slope (higher = more flux/activation; lower = inhibition) was 0.00686.

Consider `COC(=O)c1sc(NC(=S)NC(=O)c2ccc(C)cc2)nc1C`, for which the B-score of Tl+ flux slope (higher = more flux/activation; lower = inhibition) was 33.9 (active).

Turning to `C=CCNC(=S)N/N=C/c1ccc(C)s1`, the B-score of Tl+ flux slope (higher = more flux/activation; lower = inhibition) was 14 (active).

With `COc1cc(CN2CCN(Cc3ccc(C)cc3)CC2)c([N+](=O)[O-])cc1OC`, the B-score of Tl+ flux slope (higher = more flux/activation; lower = inhibition) was -0.767.

For the molecule `COc1ccc(C(=O)C2CCCN(C(=O)c3cnsn3)C2)c(C)c1` (stereo not given), the B-score of Tl+ flux slope (higher = more flux/activation; lower = inhibition) is -0.0096.

With `O=C(NCc1ccco1)c1nc(-c2ccccc2)n(-c2ccccc2)n1`, the B-score of Tl+ flux slope (higher = more flux/activation; lower = inhibition) is -2.03.

Regarding `COC(=O)c1sc(NC(=O)c2ccc(OC)cc2OC)nc1C`, the B-score of Tl+ flux slope (higher = more flux/activation; lower = inhibition) was -0.264.

For the molecule `O=C(NC(Nc1nc2ccc([N+](=O)[O-])cc2s1)(C(F)(F)F)C(F)(F)F)c1ccccc1`, the B-score of Tl+ flux slope (higher = more flux/activation; lower = inhibition) is 18.8 (active).

Turning to `Clc1cccc(CN2COc3c(cc(Cl)c4cccnc34)C2)c1`, the B-score of Tl+ flux slope (higher = more flux/activation; lower = inhibition) was 4.19 (active).

As for `Cc1cc(N2CCN(c3ccc(F)cc3)CC2)n2ncnc2n1`, the B-score of Tl+ flux slope (higher = more flux/activation; lower = inhibition) is 0.197.

For the molecule `Brc1ccc(-c2n(-c3ccccn3)c3ccccc3[n+]2-c2ccccn2)cc1`, the B-score of Tl+ flux slope (higher = more flux/activation; lower = inhibition) was 1.55.

In the case of `CNC1(c2nnnn2-c2c(C)cccc2C)CCOC(C)(C)C1` (stereo not given), the B-score of Tl+ flux slope (higher = more flux/activation; lower = inhibition) was -0.333.

Consider `C/C(=N/NC(=O)CN1CCN(S(=O)(=O)c2ccc(Br)cc2)CC1)c1ccncc1`, for which the B-score of Tl+ flux slope (higher = more flux/activation; lower = inhibition) is 0.498.

Turning to `C/C=C(\C)C(=O)N1CC2(CC(c3cccc(NC(=O)CCCCC)c3)=NO2)C[C@@H]1C(N)=O` (stereo not given in full), the B-score of Tl+ flux slope (higher = more flux/activation; lower = inhibition) was -0.00449.

Consider `COc1ccc(OCc2n[nH]c(=S)n2N)cc1`, for which the B-score of Tl+ flux slope (higher = more flux/activation; lower = inhibition) is 0.178.

Take `Cc1nc(N)sc1N=Nc1c(C)n(C)n(-c2ccccc2)c1=O`: the B-score of Tl+ flux slope (higher = more flux/activation; lower = inhibition) is 0.0239.

On to `Cc1ccc(Cl)cc1-c1ccc(/C=N/n2cnnc2)o1`, for which the B-score of Tl+ flux slope (higher = more flux/activation; lower = inhibition) was 0.473.

`Cn1cnc(S(=O)(=O)Nc2ccc3c(c2)OCCO3)c1`: the B-score of Tl+ flux slope (higher = more flux/activation; lower = inhibition) was 1.1.

In the case of `COc1ccc(OCCC(=O)c2ccc(OC)cc2)cc1`, the B-score of Tl+ flux slope (higher = more flux/activation; lower = inhibition) is 0.534.

Regarding `CC1=C(C(N)=O)C(c2ccc3c(c2)OCO3)n2nc(-c3cccc(C)c3)nc2N1` (stereo not given), the B-score of Tl+ flux slope (higher = more flux/activation; lower = inhibition) is -0.546.

Regarding `CCCCN(C)Cc1c(C)[nH]c2ccc(Cl)cc2c1=O`, the B-score of Tl+ flux slope (higher = more flux/activation; lower = inhibition) is -0.235.

Regarding `O=C(Oc1cccnc1)c1cc2ccccc2oc1=O`, the B-score of Tl+ flux slope (higher = more flux/activation; lower = inhibition) is 0.0371.
